NPC1 promoter act = qHTS Assay for NPC1 Promoter Activators. Huh7 NPC1 promoter luciferase reporter, 24 h. hit rate 2.4% among 320,000. Potency, µM (series often up to 9.22 µM), without a hit: top-dose activation, most hits filed as activators. AID 485313, 2010; also: % of control where 0% means no effect; nearly all actives have a fitted effect of over 60% in size
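In 1536-well qHTS, Huh7 cells harboring an NPC1 promoter–luciferase construct received compound for 24 h; activation was quantified by luminescence following luciferase reagent addition.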
Rab9 prom act = qHTS Assay for Rab9 Promoter Activators; Huh7 Rab9 promoter-luciferase reporter, luminescence, 24 h; Potency, µM (titrated, usually from 9.22 µM), without a hit: at the top dose activation, negative = inhibition, usual class: activators; hit rate 2.8% among 320,000; AID 485297, 2010; also: % of control where 0% means no effect; nearly all actives have a fitted effect of over 60% in size
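Huh7 reporter line, Rab9 promoter upstream of luciferase. Compound exposure 24 h at 37 °C in reduced-serum medium with 10% FBS. Read-out: luminescence.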
FLuc counter = qHTS profiling assay for firefly luciferase inhibitor/activator using purifed enzyme and Km concentrations of substrates (counterscreen for miR-21 project). hit rate 6.9% among 360,000. AID 588342, 2011. purified FLuc, Km substrates, luminescence inhibition. Luciferin 4-monooxygenase (Photinus pyralis), P08659. Potency, µM (series often up to 57.5 µM), without a hit: at the highest dose activity change, negative = inhibition, actives largely listed as inhibitors;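 also: plate controls were vehicle for no effect and reference inhibitor for full effect; nearly all actives have a fitted effect of over 55% in size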
Target sequence (P08659 whole entry, looked up): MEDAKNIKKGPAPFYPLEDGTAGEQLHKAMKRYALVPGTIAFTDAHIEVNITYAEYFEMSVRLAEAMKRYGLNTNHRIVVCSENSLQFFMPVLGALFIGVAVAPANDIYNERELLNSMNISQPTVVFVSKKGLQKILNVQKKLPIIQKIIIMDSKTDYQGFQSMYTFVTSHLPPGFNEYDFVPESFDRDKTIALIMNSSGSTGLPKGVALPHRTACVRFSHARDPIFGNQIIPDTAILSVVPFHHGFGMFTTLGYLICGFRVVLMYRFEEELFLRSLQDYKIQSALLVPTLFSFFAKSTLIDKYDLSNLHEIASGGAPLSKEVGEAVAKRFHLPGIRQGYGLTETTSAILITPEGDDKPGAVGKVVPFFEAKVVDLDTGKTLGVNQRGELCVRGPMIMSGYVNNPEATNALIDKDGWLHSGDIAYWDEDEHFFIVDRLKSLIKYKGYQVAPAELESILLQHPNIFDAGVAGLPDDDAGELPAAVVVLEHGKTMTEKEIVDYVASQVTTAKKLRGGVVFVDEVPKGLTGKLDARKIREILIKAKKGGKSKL
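Purified P. pyralis luciferase (10nM final) with 10uM D-luciferin and 10uM ATP (Km levels) in 50mM Tris acetate pH 7.5, 10mM Mg acetate, 0.01% Tween-20, 0.05% BSA; qHTS 6-point titration, ~60 µM downward; luminescence read.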
SMN2 splice enh = qHTS Assay for Enhancers of SMN2 Splice Variant Expression | hit rate 2.8% among 210,000 | Potency, µM (series often up to 46.1 µM), for the others: at the top dose activity change, positive = activation, most hits filed as activators | HEK293 SMN2-luciferase splicing reporter, luminescence, 30-36 h; also: % of control where 0% means no effect; nearly all actives have a fitted effect of over 55% in size
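HEK293 cells carry an SMN2 minigene-luciferase reporter in which exon 7 inclusion puts luciferase in frame. Cells were seeded at 2000 cells/well, attached for 10-12 hours, then exposed to compounds for 30-36 hours at 37C before ONE-Glo luminescence.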
ELG1 genotoxic = qHTS screen for small molecules that induce genotoxicity in human embryonic kidney (HEK293T) cells expressing luciferase-tagged ELG1; HEK293T ELG1-luciferase reporter, luminescence, 16 h; hit rate 1.3% among 330,000; Potency, µM (series often up to 46 µM), for the others: at the highest dose activity change, positive = activation, hits mostly activators; also: % of control where 0% means no effect; nearly all actives have a fitted effect of over 60% in size
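After overnight (16 hr) compound treatment at 37 °C, ELG1-luciferase HEK293T cells were lysed with ONE-Glo; luminescence quantified 30 min later at room temperature.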
* marks the source's active call; other numbers are inactive results; ? = inconclusive; . = no result shown; [ ] = remark or other dose. A selection: hits, their analogues and other compounds. The true share with any hit is near 7.4%. Calls follow the shape of the dose curve; as a rule, active = well fitted curve in the direction sought with a large enough effect; inconclusive = small, poorly fitted or top-dose-only effect, or another doubt; inactive = no such curve, though single readings can be large; an effect the other way counts as inactive or inconclusive. Potency is read from the fitted curve at half-maximal effect.

SMILES | NPC1 promoter act | Rab9 prom act | FLuc counter | SMN2 splice enh | ELG1 genotoxic
CCC(=O)Nc1cccc(NC(=O)c2cc3ccccc3o2)c1 | 2µM* | 0.71µM* | 2.4µM* | ? | ?
O=C(NCc1ccccc1)c1c[nH]c2cc3c(cc2c1=O)OCCO3 | 3.2µM* | 2.5µM* | 2.4µM* | 13µM* | ?
O=C(Nc1cccc(S(=O)(=O)N2CCCC2)c1)c1cc(=O)[nH]c2ccccc12 | 1% | -3% | . | . | 0%
CSc1nc2sc3c(c2c(=O)n1-c1ccc(C)cc1)CCCC3 | . | . | 0% | -17% | .
O=C(CSc1ccccc1)Nc1ccc2c(c1)OCO2 | ? | ? | 17µM* | . | ?
CCC(C)C(NC(=O)c1ccccc1NC(=O)c1ccc(C)cc1)C(=O)O (centres undefined) | 18% | -6% | ? | . | 10%
CC1(c2ccccc2)NC(=O)N(NC(=O)COC(=O)c2cc(Br)ccc2O)C1=O (centres undefined) | -2% | -1% | 6% | . | -2%
Cc1cnc(NC(=O)COc2ccc3c(c2)CCC3)s1 | 0.56µM* | ? | 1.2µM* | . | 0.65µM*
CC(=O)c1cccc(NC(=O)c2ccc3c(c2)OCO3)c1 | ? | ? | 27µM* | . | 16%
Cc1ccc2[nH]c3c(c2c1)CC/C(=C/c1ccccc1)C3=O | 28% | ? | 4.8µM* | ? | ?
COc1ccc(/C=C(/C(=O)c2cccs2)N2C=CC=CC2=C(C#N)C#N)cc1 | -11% | 1% | 13µM* | . | ?
O=C(c1ccco1)N1CCN(C(c2cccs2)c2nnnn2C2CCCC2)CC1 (centres undefined) | -1% | -4% | 5% | 2% | 2%
Cc1occc1C(=O)NCCc1cccc(Cl)c1 | ? | 4µM* | 21µM* | ? | ?
CCOC(=O)C1CCN(C(=O)COC(=O)CNC(=O)c2sc3ccccc3c2Cl)CC1 | -2% | -3% | 9.5µM* | . | 0%
Cc1cc(C(=O)CSc2ncccn2)c(C)n1Cc1ccco1 | 1µM* | 0.56µM* | 3µM* | 3.5µM* | ?
Cc1ccc(C(=O)OC[C@H]2O[C@H](Cl)C[C@@H]2OC(=O)c2ccc(C)cc2)cc1 | . | . | . | 6% | .
CC(SCc1cc(=O)n2c([nH]c3ccccc32)c1C#N)C(=O)O (centres undefined) | 5% | -7% | ? | -16% | -4%
O=C(CCOc1ccccc1)N(Cc1cccnc1)c1nc2ccc(F)cc2s1 | . | . | -11% | . | .
CCN(Cc1nc(-c2ccc(OC)cc2)oc1C)S(=O)(=O)c1ccc(Cl)cc1 | . | . | 1% | . | .
O=C(Nc1cccn(Cc2c(Cl)cccc2Cl)c1=O)C1CC1 | -4% | 2% | -12% | -10% | -12%
C/C(=N\Nc1ccc(Cl)c(C(=O)O)c1)c1ccccn1 | 16% | 9% | -18% | . | 10%
CCOC(=O)C/C(C)=N/NC(=O)C1CC1(c1ccccc1)c1ccccc1 (centres undefined) | -4% | 1% | 4% | . | 1%
CCCC[C@@H]1C=C(C(=O)O)[C@H](c2ccc(Br)cc2)N1S(=O)(=O)c1ccc(C)cc1 | . | . | . | . | 1%
COC(=O)c1ccc(NC(=O)c2cccnc2)cc1 | -1% | 11% | 2% | . | 8%
COc1ccc(NC(=O)c2cc(C3CC3)nc3c2c(C)nn3-c2ccccc2)c(OC)c1 | . | . | -6% | . | .
SMILES | NPC1 promoter act | Rab9 prom act | FLuc counter | SMN2 splice enh | ELG1 genotoxic
CC[n+]1ccccc1/C=C/c1ccc(N(C)C)cc1 | -40% | -34% | -10% | -54% | -2%
CCN(CC)S(=O)(=O)c1ccc(=O)[nH]c1 | 0% | -6% | -2% | 27% | -1%
Cc1ccc2nc(N(CCN3CCOCC3)C(=O)CCS(=O)(=O)c3ccccc3)sc2c1 | ? | ? | -2% | . | ?
O=C(COc1ccc(Cl)cc1)Nc1ncc([N+](=O)[O-])s1 | 0.56µM* | ? | 4.3µM* | ? | ?
Cc1nc(N)sc1-c1csc(Nc2ccccc2)n1 | ? | 2.8µM* | 11µM* | 11µM* | 16%
O=C(c1ccccc1)N1CCC(=O)N1c1ccccc1 | 4% | -2% | 5% | -4%[1.84 µM] | 0%
O=C(Nc1ccccc1F)c1ccc2c(Cl)c3c(nc2c1)CCC3 | . | . | 0.15µM* | ? | .
COc1ccc(NC(=O)c2ccccc2-c2ccccc2C(=O)O)cc1 | 0% | -3% | 3% | . | -2%
C/C(=N/OCO/N=C(\C)c1ccccc1)c1ccccc1 | 0% | -4% | 13% | 253% | 2%
COC(=O)CSc1nc2cc3c(cc2cc1C)OCCO3 | -10% | 9% | -15% | 1% | 1%
Cc1ccc(CN2CC(C(=O)NNC(=O)c3ccc(F)cc3)CC2=O)cc1 (centres undefined) | -3% | 1% | 0% | . | -1%
O=C(Nc1ccccc1)N1CC=C(c2ccccc2)CC1 | 2.2µM* | 1.6µM* | 4.8µM* | 13µM* | 2.6µM*
Cc1ccc(Nc2nc(=O)c3cccnc3s2)cc1 | 3.2µM* | 2.5µM* | 12µM* | 18% | ?
O=C(COc1ccccc1Cl)Nc1cccnc1 | ? | ? | 19µM* | . | ?
CN(CC(=O)O)Cc1c(O)c(Cl)cc(Cl)c1Cl | . | . | . | -14%[9.22 µM] | .
NS(=O)(=O)Cc1noc2ccccc12 | -2% | -6% | 2% | . | 4%
O=C(COC(=O)Cc1c(Cl)cccc1Cl)NC1CCCC1 | . | . | . | . | 2%
CCn1c(=NC(=O)c2ccc3c(c2)OCCO3)sc2c(C)ccc(OC)c21 | . | . | 1.9µM* | . | .
N/C(=N\OC(=O)c1cccs1)c1cccc([N+](=O)[O-])c1 | 21% | 26% | 3.4µM* | 20% | ?
Cc1nnc(SCC(=O)Nc2ccc3[nH]c(=O)[nH]c3c2)s1 | -2% | -12% | 4% | . | 0%
COC(=O)c1ccc(/C=N/Nc2nc3ccccc3[nH]2)cc1 | 3.2µM* | 3.2µM* | 8.5µM* | ? | 21µM*
O=C(NCC1CCCO1)c1ccc2c3n(nc2c1)-c1ccccc1CO3 (centres undefined) | 1µM* | 1.1µM* | 4.8µM* | . | ?
Cc1ccc2c(c1)c1ncnc(N3CCC4(CC3)OCCO4)c1n2C | 17% | 16% | 11µM* | ? | 15%
Cc1ccc(NC(=S)c2nc3ccccc3[nH]2)c(C)c1 | 3.5µM* | 3.5µM* | 1.7µM* | 5.6µM* | ?
O=C(Cc1noc2ccccc12)Nc1ccccn1 | ? | ? | ? | 10µM* | 17%
CC1CCCN(c2ccc(C(=O)NCc3cccs3)cn2)C1 (centres undefined) | ? | ? | 19µM* | 13µM* | ?
CC1=NN(c2ccc(Cl)cc2)C(=O)C1 | 0% | 8% | -2% | -6% | -5%

Assay outcomes (PubChem)
